Results: PubChem BioAssay (NCATS)
Several values for one entry are separate records, joined by “and”; a condition that tells them apart may be missing. Identical values can stand only once. Inconclusive results are not listed. Activity calls are given as the source filed them. Unless noted, the call rests on the fitted dose curve.

Legend:
[1] = molecular target: Estrogen receptor (Homo sapiens) (UniProt P03372); assay: qHTS assay for small molecule antagonists of estrogen receptor alpha signaling (AID 588513; active means well fitted curve in the direction sought with a large enough effect in the signal ratio, with a control signal flat, not every such curve was filed as active; the % refers to the signal ratio; further: potency means the concentration at half of the fitted maximal effect)
Chain of Estrogen receptor (Homo sapiens) (P03372 whole entry, looked up): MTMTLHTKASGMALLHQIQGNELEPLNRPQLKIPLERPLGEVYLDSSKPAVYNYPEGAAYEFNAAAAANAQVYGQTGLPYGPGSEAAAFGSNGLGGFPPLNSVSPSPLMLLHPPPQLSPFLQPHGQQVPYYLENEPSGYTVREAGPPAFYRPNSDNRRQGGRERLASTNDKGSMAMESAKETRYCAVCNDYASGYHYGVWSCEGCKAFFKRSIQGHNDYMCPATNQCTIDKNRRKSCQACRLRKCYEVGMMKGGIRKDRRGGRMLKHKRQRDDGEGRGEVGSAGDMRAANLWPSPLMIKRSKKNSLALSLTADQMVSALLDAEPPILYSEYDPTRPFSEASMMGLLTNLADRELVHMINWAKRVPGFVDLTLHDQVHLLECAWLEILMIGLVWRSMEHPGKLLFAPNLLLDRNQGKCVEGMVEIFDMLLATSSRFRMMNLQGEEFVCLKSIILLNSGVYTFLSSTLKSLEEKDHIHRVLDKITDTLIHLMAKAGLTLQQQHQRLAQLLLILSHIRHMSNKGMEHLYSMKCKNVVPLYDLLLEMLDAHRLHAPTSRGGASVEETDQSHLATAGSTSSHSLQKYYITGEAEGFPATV
Procedure, shortened: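 ER-alpha-UAS-bla GripTite HEK 293 cells in 2% charcoal/dextran-treated FBS medium; compounds titrated (1:2, duplicate), then stimulated with 0.5 nM 17-beta-estradiol for 18 h at 37C. CCF4 beta-lactamase fluorescence; Hill-fit IC50 and efficacy.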

[2] = molecular target: Vitamin D3 receptor (Homo sapiens) (UniProt P11473); assay: qHTS assay for small molecule agonists of vitamin D receptor signaling (AID 588543);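 further: 0% = DMSO basal and 100% = reference agonist control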
Chain of Vitamin D3 receptor (Homo sapiens) (P11473 whole entry, looked up): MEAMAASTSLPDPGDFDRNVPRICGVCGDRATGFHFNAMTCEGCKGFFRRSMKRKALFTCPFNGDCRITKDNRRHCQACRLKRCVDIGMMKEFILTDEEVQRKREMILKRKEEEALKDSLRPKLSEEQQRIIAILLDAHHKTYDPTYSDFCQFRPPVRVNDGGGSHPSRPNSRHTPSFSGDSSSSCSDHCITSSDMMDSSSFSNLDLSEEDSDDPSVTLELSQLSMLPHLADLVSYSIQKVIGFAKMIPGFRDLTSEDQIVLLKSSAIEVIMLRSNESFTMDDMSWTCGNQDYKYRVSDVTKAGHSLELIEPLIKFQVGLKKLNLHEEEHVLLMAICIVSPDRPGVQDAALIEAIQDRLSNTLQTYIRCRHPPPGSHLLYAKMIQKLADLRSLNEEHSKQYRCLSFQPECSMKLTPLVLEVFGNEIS
Procedure, shortened: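 VDR-UAS-bla HEK293T cells, 2000/well, 2% charcoal-stripped FBS; compound titration 16 h at 37 C; CCF4 beta-lactamase ratio read. Normalized to 50 nM 1-alpha,25-dihydroxyvitamin D3 (100%) and DMSO; Hill fit gives EC50, efficacy.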

[3] = molecular target: Peroxisome proliferator-activated receptor delta (Homo sapiens) (UniProt Q03181); assay: qHTS assay for small molecule agonists of peroxisome proliferator-activated receptor delta signaling (AID 588534);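 further: 0% = DMSO basal wells and 100% = positive control agonist at 10 µM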
Chain of Peroxisome proliferator-activated receptor delta (Homo sapiens) (Q03181 whole entry, looked up): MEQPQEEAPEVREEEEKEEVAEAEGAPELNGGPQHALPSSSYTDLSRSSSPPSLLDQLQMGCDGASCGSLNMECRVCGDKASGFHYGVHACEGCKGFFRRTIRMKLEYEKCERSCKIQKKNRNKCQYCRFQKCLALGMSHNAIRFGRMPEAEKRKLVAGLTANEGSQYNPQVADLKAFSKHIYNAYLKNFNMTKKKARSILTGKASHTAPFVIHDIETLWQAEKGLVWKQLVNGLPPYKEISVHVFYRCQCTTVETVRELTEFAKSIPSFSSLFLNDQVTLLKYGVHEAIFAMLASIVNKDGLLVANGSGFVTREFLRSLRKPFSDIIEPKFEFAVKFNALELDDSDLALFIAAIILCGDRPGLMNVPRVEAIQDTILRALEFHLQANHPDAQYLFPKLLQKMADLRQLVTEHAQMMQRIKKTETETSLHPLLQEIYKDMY
Procedure, shortened: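 Fluorescence from CCF4 substrate cleavage by beta-lactamase reporter, read 2 hrs at RT, measured agonist activity. Compounds were tested with 18 hrs exposure at 37 C. Concentration-response data fitted to Hill equation.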

[4] = molecular target: Peroxisome proliferator-activated receptor gamma (Homo sapiens) (UniProt P37231); assay: qHTS assay for small molecule agonists of peroxisome proliferator-activated receptor gamma signaling (AID 588536; active means well fitted curve in the direction sought with a large enough effect in the signal ratio, with a control signal flat, not every such curve was filed as active; the % refers to the signal ratio;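 further: 0% = DMSO basal wells and 100% = rosiglitazone at 2 µM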)
Chain of Peroxisome proliferator-activated receptor gamma (Homo sapiens) (P37231 whole entry, looked up): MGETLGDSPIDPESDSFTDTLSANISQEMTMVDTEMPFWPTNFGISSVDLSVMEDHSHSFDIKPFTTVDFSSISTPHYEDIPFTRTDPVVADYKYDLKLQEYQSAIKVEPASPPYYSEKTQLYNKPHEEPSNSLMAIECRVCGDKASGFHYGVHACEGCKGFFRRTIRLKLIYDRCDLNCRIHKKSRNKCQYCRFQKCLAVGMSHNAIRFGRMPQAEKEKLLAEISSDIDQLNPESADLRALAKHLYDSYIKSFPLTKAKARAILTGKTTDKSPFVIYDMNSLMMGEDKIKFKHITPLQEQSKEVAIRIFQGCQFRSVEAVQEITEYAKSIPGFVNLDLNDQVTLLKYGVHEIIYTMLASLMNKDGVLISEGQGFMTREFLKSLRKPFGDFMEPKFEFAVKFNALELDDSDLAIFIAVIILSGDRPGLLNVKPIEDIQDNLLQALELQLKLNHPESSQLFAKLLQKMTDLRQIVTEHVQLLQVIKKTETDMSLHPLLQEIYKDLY
Procedure, shortened: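 PPAR-gamma-UAS-bla HEK293 cells in medium with 1% charcoal/dextran-treated FBS were exposed to compounds for 16 h at 37 C. Beta-lactamase activity was read with CCF4 substrate (405 nm excitation, 460/530 nm emission).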

[5] = molecular target: Vitamin D3 receptor (Homo sapiens) (UniProt P11473); assay: qHTS assay for small molecule antagonists of vitamin D receptor signaling (AID 588541);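 further: receptor activated by calcitriol during compound treatment; series mostly up to about 77 µM; on the % scale 0 is the no-effect control and ±100 the full control effect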
Procedure, shortened: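 VDR-UAS-bla HEK293T cells (2000/well, 2% charcoal-stripped FBS) were treated with titrated compounds plus 1-alpha,25-dihydroxyvitamin D3 (50 nM or 3 nM final) for 16 h at 37 C. CCF4 beta-lactamase fluorescence was read; Hill fits gave IC50.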

[6] = qHTS assay for small molecule antagonists of retinoid X receptor alpha signaling (AID 588546; active means well fitted inhibition curve with a large enough effect in the signal ratio, with a control signal flat, not every such curve was filed as active; the % refers to the signal ratio;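 further: cells stimulated with 9-cis-retinoic acid as agonist; on the % scale 0 is the no-effect control and ±100 the full control effect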); conditions: HEK293T RXRa-UAS-bla, beta-lactamase ratio, antagonist mode; measured here: W530 green channel, cytotoxicity proxy
Procedure, shortened: (§1)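 Beta-lactamase reporter inhibition, read as CCF4 fluorescence ratio (ex 405, em 460/530 nm) after 2 h at RT. HEK293T UAS-bla cells, 2500/well, were stimulated with 9-cis-RA at 500 or 100 nM final alongside test compound for 18 h at 37 C.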

[7] = molecular target: Retinoic acid receptor RXR-alpha (Homo sapiens) (UniProt P19793); assay: as above; conditions: HEK293T RXRa-UAS-bla, beta-lactamase ratio, antagonist mode
Chain of Retinoic acid receptor RXR-alpha (Homo sapiens) (P19793 whole entry, looked up): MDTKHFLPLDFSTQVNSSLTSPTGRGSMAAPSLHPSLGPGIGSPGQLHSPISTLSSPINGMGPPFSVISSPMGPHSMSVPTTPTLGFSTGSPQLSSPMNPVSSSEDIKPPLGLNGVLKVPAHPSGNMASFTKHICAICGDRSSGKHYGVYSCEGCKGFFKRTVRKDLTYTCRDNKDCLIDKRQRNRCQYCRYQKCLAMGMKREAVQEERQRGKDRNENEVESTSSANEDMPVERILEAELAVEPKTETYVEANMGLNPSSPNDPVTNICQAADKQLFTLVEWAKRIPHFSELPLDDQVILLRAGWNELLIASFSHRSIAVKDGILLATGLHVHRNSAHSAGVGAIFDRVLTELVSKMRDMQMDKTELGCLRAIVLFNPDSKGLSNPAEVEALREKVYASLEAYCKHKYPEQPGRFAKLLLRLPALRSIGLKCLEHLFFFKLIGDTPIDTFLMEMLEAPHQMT
Procedure, shortened: as §1

[8] = qHTS assay for small molecule activators of the p53 signaling pathway (AID 651743; active means well fitted activation curve with a large enough effect in the signal ratio, not every such curve was filed as active; the % refers to the signal ratio; further: series mostly up to about 92 µM; % of control where 0% means no effect); conditions: HCT-116 p53RE-bla, beta-lactamase FRET ratio, 16 h; activation: stronger effect = higher value
Procedure, shortened: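 Cell-based beta-lactamase reporter (p53 response elements, HCT-116 background). After a 5-hour preincubation, cells received compound for 16 hours at 37 C; substrate development ran 2 hours at room temperature.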

[9] = qHTS assay for small molecule activators of the nuclear factor-kappa B (NF-kB) signaling pathway (AID 651749; active means well fitted activation curve with a large enough effect in the signal ratio; the % refers to the signal ratio; further: series mostly up to about 77 µM; % of control where 0% means no effect); conditions: NF-kB-bla ME-180 cells, beta-lactamase FRET ratio, 16 h; activation: stronger effect = higher value
Procedure, shortened: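 Screening used 2,000 ME-180 reporter cells per well exposed to pinned compound (23 nL) or DMSO; after 16 hr at 37C, beta-lactamase expression under NF-kB control was assessed through FRET.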

[10] = qHTS assay for environmental chemicals that activate the Aryl hydrocarbon Receptor (AhR) signaling pathway (AID 651777; active means well fitted curve in the direction sought with a large enough effect; an effect the other way counts as inactive or inconclusive; further: nearly all actives have a fitted effect of over 15% in size; further: potency means the concentration at half of the fitted maximal effect; on activation: % of control where 0% means no effect); conditions: 1A2-DRE human hepatoma cells, luciferase, 24 h; activation: stronger effect = higher value
Procedure, shortened: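 Stable CYP1A2 promoter/DRE-luciferase human hepatoma line treated 24 hr; One-Glo luminescence, 30 min RT.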

[11] = molecular target: Peroxisome proliferator-activated receptor alpha (Homo sapiens) (UniProt Q07869); assay: qHTS assay for small molecule agonists of the peroxisome proliferator-activated receptor alpha (PPARalpha) signaling pathway (AID 651778; active means well fitted curve in the direction sought with a large enough effect; an effect the other way counts as inactive or inconclusive; further: % of control where 0% means no effect); conditions: PathHunter PPARalpha complementation, chemiluminescence, 6 h; max response: stronger effect = higher value
Chain of Peroxisome proliferator-activated receptor alpha (Homo sapiens) (Q07869 whole entry, looked up): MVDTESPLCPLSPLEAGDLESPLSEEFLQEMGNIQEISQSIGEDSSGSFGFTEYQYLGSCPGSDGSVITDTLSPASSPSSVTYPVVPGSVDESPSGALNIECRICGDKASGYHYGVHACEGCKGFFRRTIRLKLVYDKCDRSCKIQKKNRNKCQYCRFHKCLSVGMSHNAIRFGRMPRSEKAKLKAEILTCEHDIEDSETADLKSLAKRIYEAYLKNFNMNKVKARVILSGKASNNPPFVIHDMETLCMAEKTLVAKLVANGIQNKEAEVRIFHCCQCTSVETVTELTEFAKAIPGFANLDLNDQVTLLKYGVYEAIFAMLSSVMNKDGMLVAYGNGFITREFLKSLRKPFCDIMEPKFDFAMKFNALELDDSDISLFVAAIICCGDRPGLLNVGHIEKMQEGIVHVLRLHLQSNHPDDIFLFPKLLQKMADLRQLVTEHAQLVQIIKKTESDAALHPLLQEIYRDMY
Procedure, shortened: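 Cells plated at 2,000/well and held overnight at 37 C, 5% CO2, then compound added by pin tool for 6 hr; after PathHunter detection reagent and 60 min at room temperature, chemiluminescence from enzyme complementation was read.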

[12] = qHTS assay for small molecule agonists of the antioxidant response element (ARE) signaling pathway measured by Nrf2-dependant transcriptional activity (AID 720636; active means well fitted curve in the direction sought with a large enough effect in the repeat runs; an effect the other way counts as inactive or inconclusive;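 further: HepG2 cells with an ARE-driven luciferase reporter; % of control where 0% means no effect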)
Procedure, shortened: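 Reporter gene assay, HepG2 ARE-luc: 16 hr compound, 37 C, 5% CO2; read-out luciferase luminescence.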

[13] = qHTS assay for small molecule agonists of the antioxidant response element (ARE) signaling pathway measured by Nrf2-dependant transcriptional activity - cell viability counter screen (AID 720653; active means well fitted curve in the direction sought with a large enough effect in the repeat runs; an effect the other way counts as inactive or inconclusive; further: on the % scale 0 is the no-effect control and ±100 the full control effect); conditions: ARE-bla HepG2 viability, CellTiter-Glo ATP luminescence, 16 h; max response: stronger effect = lower value
Procedure, shortened: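 ARE-bla HepG2 cells (2,000/well) rested 5 hrs at 37C/5% CO2, then exposed to compounds in DMSO for 16 hrs. Viability was read in the same wells as intracellular ATP by luminescence, 30 min at room temperature after reagent addition.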

[14] = qHTS assay for cell viability of HEK293 cells (AID 743288; active means well fitted curve in the direction sought with a large enough effect; an effect the other way counts as inactive or inconclusive; further: on the % scale 0 is the no-effect control and ±100 the full control effect; nearly all actives have a fitted effect of over 50% in size); conditions: ATP luminescence (CellTiter-Glo), 18 h; max response: stronger effect = lower value
Procedure, shortened: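 Parental HEK293 cells, 2,000 per well, preincubated at least 5 h at 37 C, then exposed to compounds in DMSO for 18 h at 37 C. Viability by CellTiter-Glo ATP luminescence after 30 min at room temperature.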

[15] = qHTS assay for cell viability of the p53RE-bla HCT-116 cell line (AID 743292; active means well fitted curve in the direction sought with a large enough effect; an effect the other way counts as inactive or inconclusive; further: on the % scale 0 is the no-effect control and ±100 the full control effect; nearly all actives have a fitted effect of over 55% in size)
Procedure, shortened: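 Readout: CellTiter-Glo luminescence after 30 min RT. Treatment: compounds in DMSO, 16 h, 37 C. Cells: CellSensor p53RE-bla HCT-116, 4,000/well, preincubated 5 h.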

[16] = molecular target: Estrogen receptor (Homo sapiens) (UniProt P03372); assay: qHTS assay for small molecule agonists of estrogen receptor alpha signaling (AID 588514);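 further: 0% = vehicle only and 100% = reference agonist; nearly all actives have a fitted effect of over 70% in size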
Procedure, shortened: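 Cells were plated at 5000/well, incubated 4 hrs at 37 C, dosed with compound titration series, incubated 18 hrs at 37 C, loaded with CCF4 dye for 2 hrs at RT, then fluorescence was read.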

[17] = qHTS assay for small molecule agonists of retinoid X receptor alpha signaling (AID 588544); conditions: HEK293T RXRa-UAS-bla, beta-lactamase reporter, 18 h; 530 nm emission;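 on activation: 0% = DMSO basal wells and 100% = reference agonist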
[18] = molecular target: Retinoic acid receptor RXR-alpha (Homo sapiens) (UniProt P19793); assay: as above
[19] = molecular target: Thyroid hormone receptor beta (Homo sapiens) (UniProt P10828); assay: qHTS assay for small molecule agonists of thyroid hormone receptor beta signaling (AID 588545);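 further: 0% = DMSO only and 100% = 10 nM T3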
Chain of Thyroid hormone receptor beta (Homo sapiens) (P10828 whole entry, looked up): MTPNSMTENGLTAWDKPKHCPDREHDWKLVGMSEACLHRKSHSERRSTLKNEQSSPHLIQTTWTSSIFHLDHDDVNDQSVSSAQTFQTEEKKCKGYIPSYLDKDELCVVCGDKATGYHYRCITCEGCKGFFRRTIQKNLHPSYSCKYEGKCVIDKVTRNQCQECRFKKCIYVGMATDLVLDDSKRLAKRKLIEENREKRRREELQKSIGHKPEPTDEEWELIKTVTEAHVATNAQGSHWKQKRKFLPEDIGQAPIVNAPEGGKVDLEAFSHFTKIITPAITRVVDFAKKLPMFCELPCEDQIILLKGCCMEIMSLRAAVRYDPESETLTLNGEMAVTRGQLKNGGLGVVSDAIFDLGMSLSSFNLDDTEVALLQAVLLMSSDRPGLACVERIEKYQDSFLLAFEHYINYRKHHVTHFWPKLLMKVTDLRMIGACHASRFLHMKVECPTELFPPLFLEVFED
Procedure, shortened: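 Compounds were tested as agonists in TR-UAS-bla-GripTite HEK 293 cells. After 18 hrs at 37 C, CCF4 substrate was added and fluorescence read after 2 hrs at room temperature.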

[20] = molecular target: Nuclear receptor subfamily 1 group I member 2 (Rattus norvegicus) (UniProt Q9R1A7); assay: qHTS assay for small molecule activators of the rat pregnane X receptor (rPXR) signaling pathway (AID 651751; call rule not given here; further: 0% is about no effect); conditions: rPXR reporter cells, luciferase (One-Glo), 24 h
Chain of Nuclear receptor subfamily 1 group I member 2 (Rattus norvegicus) (Q9R1A7 whole entry, looked up): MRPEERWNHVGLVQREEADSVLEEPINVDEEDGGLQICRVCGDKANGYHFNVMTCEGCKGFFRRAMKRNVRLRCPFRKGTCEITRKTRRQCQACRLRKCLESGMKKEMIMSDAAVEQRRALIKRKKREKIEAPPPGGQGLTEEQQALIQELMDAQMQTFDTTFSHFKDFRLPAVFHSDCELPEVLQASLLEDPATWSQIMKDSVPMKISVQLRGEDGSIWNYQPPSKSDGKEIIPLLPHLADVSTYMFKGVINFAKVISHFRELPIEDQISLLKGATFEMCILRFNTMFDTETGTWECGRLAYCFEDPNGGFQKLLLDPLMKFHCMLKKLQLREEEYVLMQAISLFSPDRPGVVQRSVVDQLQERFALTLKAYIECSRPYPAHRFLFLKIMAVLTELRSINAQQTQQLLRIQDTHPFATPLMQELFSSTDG

CC(=O)[C@H]1[C@H](C#N)C[C@H]2[C@@H]3CC=C4C[C@@H](O)CC[C@]4(C)[C@H]3CC[C@@]21C
inactive: Potency [1] | outcome [2]

Clc1ccc([C@@]2(Cn3cncn3)C[C@@H](Br)CO2)c(Cl)c1
-15.6%: max response [6]
inactive: Potency [1] | outcome [3] | Potency [4] | Potency [5] | outcome [2] | max response [7] -32.6% | activation [8] -2.11% | activation [9] -2.08% | activation [10] 1.89% | max response [11] -2.47% | Potency [12] | max response [13] 2.35% | max response [14] -20.7% | Potency [15]

Nc1nc(N)nc(Cl)n1
inactive: Potency [1] | Potency [16] | Potency [4] | Potency [18] | Potency [19] | max response [7] -8.75% and -3.8% and 6.06% | activation [8] 14% and -1.73% | activation [10] 0.466% and 6.68% and -2.27% | max response [11] 0.345% and 0.412% and -1.56% | Potency [12] | max response [13] -27.2% and -2.73% and -17.4% | max response [14] -6.86% and -11.8% and -2.3% | max response [20] 0.0938% and 1.1% and -0.658%
-6.94% and -9.26% and -7.48%: max response [6]
-8.55% and -12.5% and -6.12%: max response [17]

CC1(C)Cc2cccc(O)c2O1
-1.21%: max response [17]
-5.33%: max response [6]
inactive: Potency [1] | Potency [16] | Potency [4] | Potency [5] | outcome [2] | Potency [18] | Potency [19] | max response [7] -3.15% | activation [10] 0.293% | max response [11] -0.718% | Potency [12] | max response [13] 7.61% | max response [14] 4.44% | Potency [15] | max response [20] 1.61%

O=C(O)C(F)(F)C(F)(F)C(F)(F)C(F)(F)C(F)(F)F
6.49%: max response [17]
3.1%: max response [6]
inactive: Potency [1] | outcome [3] | Potency [4] | Potency [5] | outcome [2] | Potency [18] | Potency [19] | max response [7] -23% | activation [8] -4.82% | activation [10] 0.455% | max response [11] 4.72% | max response [13] 3.24% | Potency [15] | max response [20] 2.05%

CC(C)(C)C(=O)[C@@H](Oc1ccc(Cl)cc1)n1cncn1
-6.66%: max response [6]
9.03%: max response [17]
inactive: Potency [1] | Potency [16] | outcome [3] | Potency [4] | outcome [2] | Potency [18] | Potency [19] | max response [7] 9.68% | activation [8] 0.216% | activation [9] -1.55% | activation [10] 5.12% | max response [11] -2.73% | Potency [12] | max response [13] 0.855% | max response [14] -4.89% | Potency [15]

CC(Oc1ccc(Cl)cc1Cl)C(=O)O (stereo not drawn)
inactive: Potency [1] | Potency [5] | outcome [2] | Potency [18] | Potency [19] | max response [7] 1.72% | activation [8] 0.243% | activation [9] -1.28% | activation [10] -1.09% | max response [11] 0.174% | Potency [12] | max response [13] 8.84% | max response [14] -4.02% | Potency [15] | max response [20] -2.29%
2.43%: max response [6]
11.7%: max response [17]

Cc1cc(Cl)ccc1OC(C)C(=O)O (stereo not drawn)
inactive: Potency [1] | Potency [16] | outcome [3] | Potency [18] | Potency [19] | max response [7] -2.46% | activation [8] -1.95% | activation [9] -2.72% | activation [10] 0.794% | max response [11] 2.19% | Potency [12] | max response [13] -3.1% | max response [14] 0.82% | Potency [15] | max response [20] -0.122%
-5.5%: max response [17]
-2.86%: max response [6]

CCOC(=O)Nc1cccc(OC(=O)Nc2ccccc2)c1
2.58%: max response [17]
inactive: Potency [1] | Potency [16] | outcome [3] | Potency [4] | Potency [5] | outcome [2] | Potency [18] | max response [7] -20.8% | activation [8] -3.18% | activation [9] 0.127% | max response [11] -0.828% | max response [13] -18.4% | max response [14] -5.43%
active: Potency [10] 44.7 µM
0.0057%: max response [6]

Cn1cc(-c2ccccc2)c(=O)c(-c2cccc(C(F)(F)F)c2)c1
inactive: Potency [1] | Potency [16] | Potency [4] | max response [7] -21.3% | activation [8] -5.34% | activation [9] -0.874% | activation [10] 0.553% | max response [11] 1.29% | Potency [12] | max response [13] -0.838% | max response [14] -5.04% | Potency [15] | max response [20] 0.923%
0.227%: max response [6]

O=P(OCC(Br)CBr)(OCC(Br)CBr)OCC(Br)CBr (stereo not drawn)
inactive: Potency [19] | activation [8] 10.6% | max response [11] -0.385% | Potency [12] | max response [13] -25.3% | Potency [15] | max response [20] 0.175%
active: Potency [1] 35.5 µM [inhibitor]

CC(C)(c1ccccc1)c1cc(-n2nc3ccccc3n2)c(O)c(C(C)(C)c2ccccc2)c1
inactive: Potency [1] | Potency [16] | outcome [3] | Potency [4] | Potency [5] | outcome [2] | Potency [18] | Potency [19] | max response [7] 0.796% | activation [8] -0.652% | activation [9] 0.903% | activation [10] -0.0851% | max response [11] -0.734% | Potency [12] | max response [13] 4.77% | max response [14] -7.76% | Potency [15] | max response [20] 2.09%
-10.8%: max response [6]
-5.71%: max response [17]

COP(=O)(OC)O/C(C)=C/C(=O)N(C)C
-0.0825%: max response [17]
0.42%: max response [6]
inactive: Potency [1] | Potency [16] | outcome [3] | Potency [4] | Potency [5] | Potency [18] | max response [7] -0.431% | activation [8] -0.0413% | activation [9] -1.74% | activation [10] 1.01% | max response [11] -1.78% | Potency [12] | max response [13] 15.8% | max response [14] 2.37% | Potency [15] | max response [20] 1.37%
